In all, about 35,000 sequences were measured (“fluorescence intensity (a.u.)”: median about 10,000, highest 2% from about 52,000 on). Shown is part of a subset that was picked to be rich in the highest values.

From paper PMC7819943, “Rice protein-binding microarrays: a tool to detect cis-acting elements near promoter regions in rice” come the findings set out here.

The assay concerns the target T1, OsWOX13 (Oryza sativa, UniProt Q5QMM3 1-267).
T1 sequence: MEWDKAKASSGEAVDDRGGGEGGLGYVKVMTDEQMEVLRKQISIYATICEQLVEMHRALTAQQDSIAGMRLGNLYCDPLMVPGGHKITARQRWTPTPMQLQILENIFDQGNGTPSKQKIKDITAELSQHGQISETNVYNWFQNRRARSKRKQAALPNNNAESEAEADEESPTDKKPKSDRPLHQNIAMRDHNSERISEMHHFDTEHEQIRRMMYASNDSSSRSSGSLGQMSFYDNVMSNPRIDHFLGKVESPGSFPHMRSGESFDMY
Kind of assay: protein-binding microarray (RPBM); PBS, 2% BSA, 51.3 ng/ul salmon testes DNA, 50 uM zinc acetate, 200 nM TF, 25 C, 1 h; high values mean tight binding. To be noted: protein: recombinant; tags: N-terminal polyhistidine and DsRed monomer fusion (pET32a); label: CyDye5-dUTP incorporated in the synthesized complementary strand; 3' TTTTT single-stranded linker to array surface; dsDNA, one strand shown. In short, it runs like this: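 Ni–NTA purification followed expression in E. coli BL21-CodonPlus of transcription factors fused N-terminally to a polyhistidine tag and DsRed. At 200 nM in PBS with 2% BSA, salmon testes DNA and 50 µM zinc acetate, the protein was incubated for 1 h at 25 °C with a custom Agilent array that had been primer-extended with Cy5-dUTP and blocked with 2% BSA. After washing, the array was read on an Axon 4000B scanner. The binding signal is per-feature fluorescence intensity in arbitrary units.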
With “AAATGAGATGACAATGATGATGATGATGGTTTCATCACCCCGGAGTCACCTAGTGCAG”, the binding signal was 4620 fluorescence intensity (a.u.).

On to “ACAATGATTGGGTCTTAAGATTTTCTTTAATTATTCGACGCGGAGTCACCTAGTGCAG”, for which the binding signal was 58300 fluorescence intensity (a.u.).

Regarding “TGTTTTGATTGTTTCTTATTACTCCCTCCGATTATAAATACGGAGTCACCTAGTGCAG”, the binding signal was 25500 fluorescence intensity (a.u.).

Turning to “CATGATTAATTAAATATTAACGATCATAAATTTGAAAATTCGGAGTCACCTAGTGCAG”, the binding signal was 29300 fluorescence intensity (a.u.).

In the case of “AATGTGATTTTCATGTATCCAATTAAAATATTTTAAGAAGCGGAGTCACCTAGTGCAG”, the binding signal is 9180 fluorescence intensity (a.u.).

With “TCTAATTACTTATTAATTAATTGATTTAATTAAATTAATCCGGAGTCACCTAGTGCAG”, the binding signal is 40400 fluorescence intensity (a.u.).

Consider “CCGTGCTCAACTACCCAATCACTCCAAATTAAGCTCGCATCGGAGTCACCTAGTGCAG”, for which the binding signal was 3750 fluorescence intensity (a.u.).

“ACATATATAAGTTGATTGATTTGTTATTATAGACGACGAGCGGAGTCACCTAGTGCAG”: the binding signal was 55400 fluorescence intensity (a.u.).

Turning to “TTGCTAATGATGAATTAATTAGGCTTAATAAATTCGTCTCCGGAGTCACCTAGTGCAG”, the binding signal is 28300 fluorescence intensity (a.u.).

Turning to “TTTAGATAATTAATATTTAAATAATTATACTCTCGTTTTGCGGAGTCACCTAGTGCAG”, the binding signal was 29600 fluorescence intensity (a.u.).

For the sequence “TGATGATTTAACTGTGTTGCATGAATTCATTCCTATTTGACGGAGTCACCTAGTGCAG”, the binding signal was 29500 fluorescence intensity (a.u.).

With “TTAGTTTAATTAAATGTAACATTGAGTATATTTTGATAATCGGAGTCACCTAGTGCAG”, the binding signal is 16700 fluorescence intensity (a.u.).

Turning to “TACGCATTGATTAGTTTTGTCAGGTTAGTATAGAATTTAACGGAGTCACCTAGTGCAG”, the binding signal is 14000 fluorescence intensity (a.u.).

For “TCTTTGTCAATCTTGTTTGGTTGCTCAAATCTTTTGGTGGCGGAGTCACCTAGTGCAG”, the binding signal was 7260 fluorescence intensity (a.u.).

Consider “AGTTAACATGATTTATGATAATTTTAATGTAAATGGTATACGGAGTCACCTAGTGCAG”, for which the binding signal was 16700 fluorescence intensity (a.u.).

With “TCGATTGACTGGACGAGGAATAGTAACCCTGCACATTGTGCGGAGTCACCTAGTGCAG”, the binding signal is 44100 fluorescence intensity (a.u.).

Take “AATCTCAAATTGAATCCATTTTATTTGATGACGATTTATTCGGAGTCACCTAGTGCAG”: the binding signal was 9810 fluorescence intensity (a.u.).

Regarding “GGAAATATGTTAATTAAAATAATGCAACCCTAATCAGCAACGGAGTCACCTAGTGCAG”, the binding signal was 10500 fluorescence intensity (a.u.).

With “TAATTGATTAATTAATAATACTCCAGCTGCAGCAACGGCACGGAGTCACCTAGTGCAG”, the binding signal was 47300 fluorescence intensity (a.u.).

Take “TTTTGATTGGCCGAGGAGAAGGCGAAACAGACTGCCACTGCGGAGTCACCTAGTGCAG”: the binding signal is 53800 fluorescence intensity (a.u.).

As for “AGTGATTAATTCATTCCAAAAGACAGTAGCGACATCTATTCGGAGTCACCTAGTGCAG”, the binding signal was 20300 fluorescence intensity (a.u.).

As to “ATTTCTTTAATTAATTAATTAATTAACATATATATCCCTTCGGAGTCACCTAGTGCAG”, the binding signal is 60600 fluorescence intensity (a.u.).

As to “ACGGGGTTGCGGTAATTTTAATTGGGCCGAAATGTGATTCCGGAGTCACCTAGTGCAG”, the binding signal is 4130 fluorescence intensity (a.u.).

As for “CTAGATTGATCGAAATCCGTCAAGTTCATGAACCGTTAAGCGGAGTCACCTAGTGCAG”, the binding signal is 54400 fluorescence intensity (a.u.).

In the case of “TAGCCACCGTGATTGATTGATCTATAGATCGATTGGTGCCCGGAGTCACCTAGTGCAG”, the binding signal was 64000 fluorescence intensity (a.u.).

As to “GGGCCGTGATTGATTTGCTGGCGTGTGTGATTTTCAGCTGCGGAGTCACCTAGTGCAG”, the binding signal was 62900 fluorescence intensity (a.u.).

For the sequence “ATAAAATTTAATATTAAATATGCATTTGAACAGCTATAAACGGAGTCACCTAGTGCAG”, the binding signal was 6360 fluorescence intensity (a.u.).

Turning to “AGTTAATTAATTAATTAGCTACGTACTCTTGTGCCTCTGTCGGAGTCACCTAGTGCAG”, the binding signal was 54900 fluorescence intensity (a.u.).

On to “ATAACTATTTAATTGACATGCAATAAATATAAATGGGTAGCGGAGTCACCTAGTGCAG”, for which the binding signal is 52600 fluorescence intensity (a.u.).

Turning to “GATGATGATGAGGAGGATGACCAGGATGGTGGAGACTGGGCGGAGTCACCTAGTGCAG”, the binding signal is 4950 fluorescence intensity (a.u.).

Regarding “CAGATCAATTTATCGAGATTGATCAAAAGCAAGATGATGCCGGAGTCACCTAGTGCAG”, the binding signal was 35000 fluorescence intensity (a.u.).

With “TAAATTTATAGTCAATTGTAGCATGAGCTCTAATAAACTGCGGAGTCACCTAGTGCAG”, the binding signal is 4880 fluorescence intensity (a.u.).

Consider “ATTAATTAACAATAATAAGTGATTAATAATTAATTAATCGCGGAGTCACCTAGTGCAG”, for which the binding signal is 44200 fluorescence intensity (a.u.).

“TTAACAATTGAAAGATCATCTCATTGGTTAATTTATTTGGCGGAGTCACCTAGTGCAG”: the binding signal was 6220 fluorescence intensity (a.u.).

“ATACTGTCATCAATTGATTACTCTGACCGTCGATCACACACGGAGTCACCTAGTGCAG”: the binding signal was 34100 fluorescence intensity (a.u.).

For the sequence “AGGTGATCATGCAAGGTAGTCAACAGTGTACTGCTAGTTACGGAGTCACCTAGTGCAG”, the binding signal is 53800 fluorescence intensity (a.u.).

In the case of “GGGCCTGGTCCTGATTGGACTTCCTTATCTGTCTATCACACGGAGTCACCTAGTGCAG”, the binding signal was 10700 fluorescence intensity (a.u.).

Regarding “TAATTGATTAGCAGTAAGGTATTGGTTGTCCAATCTTGCTCGGAGTCACCTAGTGCAG”, the binding signal was 58400 fluorescence intensity (a.u.).

On to “CTTATATTTGCAAATATTGATGGTTGTTGACATATGAACTCGGAGTCACCTAGTGCAG”, for which the binding signal is 3210 fluorescence intensity (a.u.).

As to “GTTGTATGATTGACACTAGATCGAGAAAAGGTGCGACAAACGGAGTCACCTAGTGCAG”, the binding signal was 23500 fluorescence intensity (a.u.).

For the sequence “ATTTTGAAATTTTAATTTTAAAATTACATTTTGGGACAAACGGAGTCACCTAGTGCAG”, the binding signal is 8130 fluorescence intensity (a.u.).

Turning to “CTCTCTAGTAATTATCCATGTGCTCGTCTGGTTGGATTGGCGGAGTCACCTAGTGCAG”, the binding signal is 5240 fluorescence intensity (a.u.).
